Shown are actives, neighbours in structure and some others; about 19% of the full set was active somewhere.
Pf growth 96h – P. falciparum growth inhibition at 96 hours; Potency, µM (series often up to 28.7 µM), actives largely listed as inhibitors; AID 504834; actives 6.9% (n = 320,000); P. falciparum luciferase reporter growth, 96 h
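Erythrocytes infected with luciferase-expressing P. falciparum were dispensed at 2% hematocrit and 0.05% parasitemia (final), then incubated with compounds 96 hours at 37 C in 5% CO2. Luminescence after detection reagent addition reported growth.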
LASV entry inh – Lassa virus entry inhibition | AID 540256 | actives 1.2% (n = 300,000) | Lassa virus pseudotype entry inhibition, cell reporter | Potency, µM (highest dose often 37.9 µM), most hits filed as inhibitors; calls by dose curve; tested in HEK293 cells; further: nearly all actives have a fitted effect of over 50% in size
Shiga inhibitor – blocks Shiga toxin action in Vero cells. AID 2315. actives 9.2% (n = 290,000). Vero cells, Shiga toxin protein synthesis inhibition reporter. inhibition, % at 38.7 µM; in the data active means inhibition mostly above about 28%, no sharp cut-off; inactive means mostly below about 43%
Cycloheximide cs – counter-screen hit for Shiga toxin inhibitors, cycloheximide | cell reporter, cycloheximide protein synthesis inhibition counterscreen | max response, % | actives 12% (n = 300,000) | AID 2314; in the data active means max response mostly above about 13%, no sharp cut-off; inactive means mostly below about 14%; further: read at 38.3 µM for the half of the compounds with a filed dose
Pf growth 48h – P. falciparum growth inhibition at 48 hours (one generation); actives 5.9% (n = 310,000); P. falciparum luciferase growth in erythrocytes, 48 h; Potency, µM (top dose mostly 28.7 µM), hits mostly inhibitors
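A one-generation exposure of luciferase-tagged malaria parasites in RPMI 1640/Albumax erythrocyte culture, 37 C and 5% CO2. Inhibition is inferred from decreased luminescence after adding detection reagent.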
MARV entry inh – inhibitors of Marburg virus binding or cell entry; Marburg virus pseudotyped entry inhibition, cell reporter; Potency, µM (series often up to 37.8 µM), hits mostly inhibitors; actives 1.8% (n = 300,000); calls by dose curve; tested in HEK293 cells
Numbers stand for hits; i = inactive; ? = inconclusive; nt = no result shown; ! = not active in a repeat. Unless noted, the call rests on the fitted dose curve; in most records, active means well fitted inhibition curve with a large enough effect; inconclusive means small, poorly fitted or top-dose-only effect, or another doubt; inactive means no such curve, though single readings can be large or run the other way.

SMILES	Pf growth 96h	LASV entry inh	Shiga inhibitor	Cycloheximide cs	Pf growth 48h	MARV entry inh
COC(=O)C1=CO[C@@H](O)[C@@H]2C(CO)=CC[C@H]12	nt	i	nt	nt	nt	i
Cc1ccc(S(=O)(=O)NC(Cc2ccccc2)C(=O)NN)cc1 (stereo not given)	i	?	i	i	i	i
C=CCN1C(=O)NC(=O)/C(=C/C=C/c2ccccc2)C1=O	?	i	i	i	i	i
CN(C(=O)c1cc(COc2ccc(F)c(F)c2)on1)C1CCOC1 (stereo not given)	i	nt	i	30.5	i	nt
O=c1c(-c2ccc(F)cc2)coc2c3c(ccc12)OCCO3	i	i	87	44	i	i
COc1ccccc1NS(=O)(=O)c1ccccc1C#N	?	i	i	i	i	i
CCOC(=O)c1c(S(=O)(=O)N(C)C2CCCCC2)c(C)n(C)c1C	?	nt	i	i	i	nt
CC(NC(=O)/C(C#N)=C/c1ccc(Cl)c([N+](=O)[O-])c1)c1ccccc1 (stereo not given)	i	?	i	i	i	?
Fc1cccc(F)c1-n1c(CN2CCCC2)csc1=S	5.9µM	i	i	i	?	?
CCOc1ccc(S(=O)(=O)Nc2nc3ccccc3nc2Nc2ccc(OC)cc2)cc1	nt	i	nt	nt	nt	?
Cn1cccc1-c1nc2ccccc2[nH]1	i	i	87.7	30.9	i	?
O=C(Nc1nc2ccc(F)cc2s1)c1cccs1	?	?	126	50	i	?
COC(=O)C1=C(c2ccc(F)cc2OCc2ccccc2)C[C@@H]2CC[C@H]1N2C(=O)NCCCc1ccccc1	5.2µM	nt	nt	nt	12µM	nt
O=C(Nc1cccc(Cl)c1)C1CC1c1ccccc1 (stereo not given)	nt	i	nt	nt	nt	?
CCC(=O)N1CCc2cc(Br)cc(S(=O)(=O)NCCCN(CC)Cc3ccccc3)c21	i	i	i	i	?	?
COc1ccc2cc(C3CC(c4ccco4)=NN3S(=O)(=O)c3ccccc3)c(Cl)nc2c1 (stereo not given)	?	?	33.0	i	?	?
COC(=O)C1=C(c2ccc(F)cc2F)C[C@@H]2CC[C@H]1N2C(=O)NCc1ccc(C(F)(F)F)cc1	?	nt	nt	nt	12µM	nt
CCN(C(=O)C1CCN(c2nc(-c3ccc(OC)cc3)no2)CC1)c1ccc(OC)cc1	i	nt	i	i	9.3µM	nt
CCOc1cccc(CNCCO)c1OCc1ccc(Cl)cc1	?	i	i	i	?	?
COc1ccccc1-c1nnc(NC(=O)C2=COCCO2)o1	i	i	i	i	i	?
CC(=O)Nc1nnc(COc2ccc(Cl)cc2)s1	i	?	92	57	i	i
CCN(CC)c1ccc(NC(=O)C2CCN(S(=O)(=O)c3c(C)noc3/C=C/c3ccccc3F)CC2)c(C)c1	nt	i	nt	nt	nt	nt
COCc1nc2oc3ccccc3c(=O)c2cc1C(=O)OC	i	nt	45.7	12.0	i	nt
COC(=O)c1sc(-c2cccs2)cc1N	i	i	47	40	i	?
O=C(c1cc(COc2c(F)cccc2F)on1)N1CCC(c2ccccc2F)C1 (stereo not given)	9.3µM	i	90	36	i	i
SMILES	Pf growth 96h	LASV entry inh	Shiga inhibitor	Cycloheximide cs	Pf growth 48h	MARV entry inh
Cc1nn(C(C)c2nc(-c3ccccc3)no2)c(C)c1[N+](=O)[O-] (stereo not given)	?	i	i	i	i	i
O=S(=O)(c1ccc(Cl)cc1)N1CCCC1c1cccnc1 (stereo not given)	?	?	i	i	?	i
CCOC(=O)c1c(C)c(C(=O)NCc2ccco2)c(C)n1C	i	nt	i	i	i	nt
CCCCOC1(c2ccccc2)OC(=O)c2ccccc21 (stereo not given)	?	i	i	i	?	i
C(#CCN1CCOCC1)COCc1ccccc1	10µM	i	i	i	i	?
CC(C)CN(C(=O)CSc1nc2ccccc2o1)c1c(N)n(Cc2ccccc2)c(=O)[nH]c1=O	?	i	nt	nt	?	?
COc1cccc(NC(=O)C2CCCC2)c1	i	nt	nt	nt	i	nt
Cc1ccccc1S(=O)(=O)Cc1ccc(C(=O)N2CCN(c3cccc(C)c3C)CC2)o1	nt	3.5µM	i	i	?	?
O=C(C1COc2ccccc2O1)N1CCn2c(nc3ccccc32)C1 (stereo not given)	i	nt	i	i	nt	nt
CNC(=O)c1ccc(Nc2nc(-c3ccccc3)nc3ccccc23)cc1	?	nt	i	16	i	?
O=C(CNc1cc(S(=O)(=O)N2CCCC2)ccc1OCC(F)(F)F)Nc1cc(Cl)cc(Cl)c1	i	nt	i	i	i	nt
CN(C(=O)C1CCCO1)c1nnc(-c2cnccn2)s1 (stereo not given)	3.3µM	i	i	i	i	i
CCOCCCN1C(=O)CN(C2CCCCC2)C(=O)C1c1ccc(OC)c(OC)c1 (stereo not given)	i	i	i	i	i	i
CN(CC(=O)NCCc1ccccc1)Cc1ccco1	i	i	98.8	32.3	i	i
Cc1ccccc1-[n+]1c(-c2ccccc2)cc(-c2ccccc2)cc1-c1ccccc1	0.19µM	nt	nt	nt	0.33µM	nt
C(#CCN1CCOCC1)COCCOC(c1ccccc1)c1ccccc1	nt	i	i	i	?	?
CCOc1ccc(-c2c(C)nn3c(C)c(C(=O)NC(C)c4ccccc4)cnc23)cc1OCC (stereo not given)	nt	i	nt	nt	nt	nt
CC(C)C(=O)NC(c1ccco1)c1ccc2cccnc2c1O (stereo not given)	i	?	i	i	2.08µM	?
Cn1nc(NC(=O)C(F)(F)F)c2ncc(-c3ccc(Cl)cc3)nc21	i	nt	67.8	41.2	i	nt
COc1ccc(OCc2cc(C(=O)N(C)C3CCOC3)no2)c(Cl)c1 (stereo not given)	i	i	i	26.6	i	?
Fc1ccc(N/N=C2/CC(c3ccccc3)Oc3ccccc32)c(F)c1 (stereo not given)	?	i	52	26	?	i
CN1N=C(C(C)(C)C)CSC1=Nc1ccc(F)cc1	i	i	i	19.0	?	i
Fc1ccc(-[n+]2nc(Nc3ccccc3)sc2-c2c(Cl)cccc2Cl)cc1	?	nt	i	i	?	nt
Cc1cc(C)cc(NC(=O)c2ccc(CNc3c(N4CCCC4)c(=O)c3=O)cc2)c1	0.52µM	?	i	i	?	i

Compound activity: PubChem BioAssay, National Center for Advancing Translational Sciences (NCATS)
